Article PMC10726135, “HNF4α isoforms regulate the circadian balance between carbohydrate and lipid metabolism in the liver”
The full ranking holds about 18,000 sequences; the median of “log2 normalized intensity” is about 0.36, and the highest 2% start at about 7.3. This is one part of a sample in which the highest values are shown more often than they occur.

target: T1, HNF4alpha8 (COS-7 nuclear extract) (Homo sapiens, UniProt P41235-5 1-452); experiment: protein-binding microarray; COS-7 nuclear extract on double-stranded Agilent 4x180k PBM; binding buffer, salt, pH and temperature not given in the material; high values mean tight binding; conditions: chain copies: 2; label: 3' end of strand 1 on the slide; dsDNA, one strand shown
T1 sequence: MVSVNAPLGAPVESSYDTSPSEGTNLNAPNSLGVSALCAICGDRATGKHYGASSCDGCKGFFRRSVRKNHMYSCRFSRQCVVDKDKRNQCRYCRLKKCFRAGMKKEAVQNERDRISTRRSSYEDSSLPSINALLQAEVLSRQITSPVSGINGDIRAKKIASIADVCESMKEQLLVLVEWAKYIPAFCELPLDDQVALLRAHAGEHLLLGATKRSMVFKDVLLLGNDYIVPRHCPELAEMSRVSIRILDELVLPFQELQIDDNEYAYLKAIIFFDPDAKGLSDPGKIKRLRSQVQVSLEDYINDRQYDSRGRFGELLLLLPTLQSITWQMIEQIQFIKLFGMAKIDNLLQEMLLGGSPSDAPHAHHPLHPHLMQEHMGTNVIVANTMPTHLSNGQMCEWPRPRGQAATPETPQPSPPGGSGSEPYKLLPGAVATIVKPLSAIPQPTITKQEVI
Procedure, shortened: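 Double-stranded oligonucleotides of ~60 nt, representing ~44,000 test sequences in quadruplicate, made up a custom Agilent SurePrint G3 4x180k array. Nuclear extracts from COS-7 cells transiently transfected by CaPO4 with a human HNF4α isoform expression vector were applied, and bound HNF4α was imaged at 2-µm resolution on an Agilent G2565CA scanner. Binding signal refers to the background-corrected, normalized gProcessedSignal output of Agilent software.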

In order of falling binding signal:
1. CTTCTTTGAAAGTTTGGTGGACTTTGGCCGGCCTAGGGAGATTAGAGTATCGGTCGA  10.1 log2 normalized intensity
2. CCTAAATCTAAGCTGGACTTTGAACTTCATGCCTAGGGAGATTAGAGTATCGGTCGA  9.68 log2 normalized intensity
3. TCTTAGGAAAGAACAGGTCAAAGGTCAGTTGCCTAGGGAGATTAGAGTATCGGTCGA  9.61 log2 normalized intensity
4. GGCGGCTAGTGTACAGGTGACCTTTGGAATGCCTAGGGAGATTAGAGTATCGGTCGA  9.41 log2 normalized intensity
5. TCAGCCTTAACTCAAAAGGCCAAAGTCCAAGCCTAGGGAGATTAGAGTATCGGTCGA  9.11 log2 normalized intensity
6. GCAGTTTAGAGAAAGGGTCAAAGGTTAAGCGCCTAGGGAGATTAGAGTATCGGTCGA  9.04 log2 normalized intensity
7. ATCTAAGCTGGACTTTGAACTTCATGTGTGGCCTAGGGAGATTAGAGTATCGGTCGA  8.61 log2 normalized intensity
8. TGGCTGGCGGCTAGTGTACAGGTGACCTTTGCCTAGGGAGATTAGAGTATCGGTCGA  7.84 log2 normalized intensity
9. CTAGTGTACAGGTGACCTTTGGAATGAACCGCCTAGGGAGATTAGAGTATCGGTCGA  7.75 log2 normalized intensity
10. GGAAAGAACAGGTCAAAGGTCAGTTTCTTTGCCTAGGGAGATTAGAGTATCGGTCGA  7.69 log2 normalized intensity
11. TTGAAAGTTTGGTGGACTTTGGCCGTGAAGGCCTAGGGAGATTAGAGTATCGGTCGA  7.64 log2 normalized intensity
12. GAACAGGTCAAAGGTCAGTTTCTTTAAGACGCCTAGGGAGATTAGAGTATCGGTCGA  7.63 log2 normalized intensity
13. TTTTCCACCCTCCCCTCCCCCTCCTCCCCTGCCTAGGGAGATTAGAGTATCGGTCGA  7.22 log2 normalized intensity
14. AGCTGGACTTTGAACTTCATGTGTGGTGCAGCCTAGGGAGATTAGAGTATCGGTCGA  6.95 log2 normalized intensity
15. TAATTCTTCTTTGAAAGTTTGGTGGACTTTGCCTAGGGAGATTAGAGTATCGGTCGA  6.91 log2 normalized intensity
16. AGTTTGGTGGACTTTGGCCGTGAAGCCGTCGCCTAGGGAGATTAGAGTATCGGTCGA  6.75 log2 normalized intensity
17. TTAGAGAAAGGGTCAAAGGTTAAGCCATTGGCCTAGGGAGATTAGAGTATCGGTCGA  6.33 log2 normalized intensity
18. AGATAGTGACGGAGGTGACCTTTGGTTGTCGCCTAGGGAGATTAGAGTATCGGTCGA  6.24 log2 normalized intensity
19. GCAGAGCAGTTTAGAGAAAGGGTCAAAGGTGCCTAGGGAGATTAGAGTATCGGTCGA  6.23 log2 normalized intensity
20. AACCCGCCCCCTCCCCCTGCCGGCGGCGCAGCCTAGGGAGATTAGAGTATCGGTCGA  6.05 log2 normalized intensity
21. GGTGGACTTTGGCCGTGAAGCCGTCCTGTCGCCTAGGGAGATTAGAGTATCGGTCGA  5.87 log2 normalized intensity
22. GGTCAAAGGTCAGTTTCTTTAAGACAAGTGGCCTAGGGAGATTAGAGTATCGGTCGA  5.86 log2 normalized intensity
23. GTGCACTTTGACCCTGCTGTAGTGTGTAAGGCCTAGGGAGATTAGAGTATCGGTCGA  5.69 log2 normalized intensity
24. GGTTGCCCAGGGAGAGCTGGACTTTCATCTGCCTAGGGAGATTAGAGTATCGGTCGA  5.54 log2 normalized intensity
25. TGAGACTTTGGACTTTTGAACTAAGGCTGGGCCTAGGGAGATTAGAGTATCGGTCGA  5.5 log2 normalized intensity
26. GACTGTCTTAGGAAAGAACAGGTCAAAGGTGCCTAGGGAGATTAGAGTATCGGTCGA  5.06 log2 normalized intensity
27. TCCACAGTCAAGGCCAAAGGTTAAAAATAAGCCTAGGGAGATTAGAGTATCGGTCGA  4.8 log2 normalized intensity
28. TGGGCCAAAGGTCATACCTGTCTAGGTGGAGCCTAGGGAGATTAGAGTATCGGTCGA  4.74 log2 normalized intensity
29. ATTATGGTAGGCAGCCTCTGAGATGGACTCGCCTAGGGAGATTAGAGTATCGGTCGA  3.96 log2 normalized intensity
30. AAATTATTACTCCCACCGTGTGTGCACTTTGCCTAGGGAGATTAGAGTATCGGTCGA  3.9 log2 normalized intensity
31. ACAAAGATCATAAATGCCTCCCCCTCTTTAGCCTAGGGAGATTAGAGTATCGGTCGA  3.85 log2 normalized intensity
32. AATTCTTAAGCCAAAGTCCAAGTTGGTGAGGCCTAGGGAGATTAGAGTATCGGTCGA  3.81 log2 normalized intensity
33. TTGTCCTTAGACAGTAACCCTTGAGCTCTGGCCTAGGGAGATTAGAGTATCGGTCGA  3.73 log2 normalized intensity
34. CTTTGGACTTTTGAACTAAGGCTGGAATGAGCCTAGGGAGATTAGAGTATCGGTCGA  3.69 log2 normalized intensity
35. GGCGAGTGTGCAATTAGAGCAAAGGTTACTGCCTAGGGAGATTAGAGTATCGGTCGA  3.57 log2 normalized intensity
36. TTTGTCCCCCACCTGTGAAGATAAGCTGTCGCCTAGGGAGATTAGAGTATCGGTCGA  3.17 log2 normalized intensity
37. TCTTGTCCTTCCCCTTTTGTGTTTGTCCCTGCCTAGGGAGATTAGAGTATCGGTCGA  3.03 log2 normalized intensity
38. TCAGAAACAGGAATTCAAAGGTGCAAAGGTGCCTAGGGAGATTAGAGTATCGGTCGA  2.84 log2 normalized intensity
39. CTTTGGACTTTCAAAAGTTAAGGTCAAGACGCCTAGGGAGATTAGAGTATCGGTCGA  2.78 log2 normalized intensity
40. TATTGAGAAGAAACCTTTGCCCAACAGGATGCCTAGGGAGATTAGAGTATCGGTCGA  2.13 log2 normalized intensity
41. GACTTTGAACTTCATGTGTGGTGCAGATTCGCCTAGGGAGATTAGAGTATCGGTCGA  2.1 log2 normalized intensity
42. TATCTTTGGAGAATGCCTTTTGTGTAGGAGGCCTAGGGAGATTAGAGTATCGGTCGA  1.69 log2 normalized intensity
43. GGCATTAATTCTTCTTTGAAAGTTTGGTGGGCCTAGGGAGATTAGAGTATCGGTCGA  1.65 log2 normalized intensity
44. TAGGGAAAATAGTGACCCTGTCTCTCAGTCGCCTAGGGAGATTAGAGTATCGGTCGA  1.62 log2 normalized intensity
45. TTGGAGAATGCCTTTTGTGTAGGAGTACACGCCTAGGGAGATTAGAGTATCGGTCGA  1.46 log2 normalized intensity
46. ATTAGCTTCTGTTCAGGAGTTGTCTGTCCAGCCTAGGGAGATTAGAGTATCGGTCGA  1.39 log2 normalized intensity
47. CCCTCGGGCCGGGAAACGCCCTCGGCGCGCGCCTAGGGAGATTAGAGTATCGGTCGA  1.34 log2 normalized intensity
48. TGAAAGTTCTCTGGGCTTTTTGATCTTGTCGCCTAGGGAGATTAGAGTATCGGTCGA  1.25 log2 normalized intensity
49. TAGGAGACTGTCTTAGGAAAGAACAGGTCAGCCTAGGGAGATTAGAGTATCGGTCGA  0.841 log2 normalized intensity
50. TGCATGGATTTCTCAGTTGAGGAATGGGTAGCCTAGGGAGATTAGAGTATCGGTCGA  0.827 log2 normalized intensity
51. AAAGCTGGCTGGCGGCTAGTGTACAGGTGAGCCTAGGGAGATTAGAGTATCGGTCGA  0.565 log2 normalized intensity
52. AAGATTTATCAGGTCTTTCTTTCAGAACAGGCCTAGGGAGATTAGAGTATCGGTCGA  0.553 log2 normalized intensity
53. AGAATGGAGAAAACAACATTCCTTGTGTTTGCCTAGGGAGATTAGAGTATCGGTCGA  0.48 log2 normalized intensity
54. CCATGCTCTTTGGCCTGGCATTTGAGACTAGCCTAGGGAGATTAGAGTATCGGTCGA  0.329 log2 normalized intensity
55. TGATCTTTGAAACATAACAGCAACAACACAGCCTAGGGAGATTAGAGTATCGGTCGA  0.241 log2 normalized intensity
56. GGAATGAGCAGGAACCTTGTGGTGGTGAAAGCCTAGGGAGATTAGAGTATCGGTCGA  0.216 log2 normalized intensity
57. TATTTGCTCACCAGTGACCAATAATGTAATGCCTAGGGAGATTAGAGTATCGGTCGA  0.199 log2 normalized intensity
58. TGATAAGATTTATCTCTCCAAGGTACTGTGGCCTAGGGAGATTAGAGTATCGGTCGA  0.189 log2 normalized intensity
59. GGGGAGGTGGGAAAAGAAATGTAGTGACAGGCCTAGGGAGATTAGAGTATCGGTCGA  -0.392 log2 normalized intensity
60. TCCTCTCTCCCACAAGGGCAGCCCTGTTTAGCCTAGGGAGATTAGAGTATCGGTCGA  -0.515 log2 normalized intensity
61. ATTGTGAAACGTTTGAATTCTTGCCTATCCGCCTAGGGAGATTAGAGTATCGGTCGA  -0.841 log2 normalized intensity
62. GCTAGGTGGCGGGCTGGCTCAGGACAGGTGGCCTAGGGAGATTAGAGTATCGGTCGA  -0.886 log2 normalized intensity
63. TATCAGCTTTGAGACACCTGGCCAAGTACAGCCTAGGGAGATTAGAGTATCGGTCGA  -0.899 log2 normalized intensity
64. TCCCTGAAGGCCAGGCAGCACAATTTGTGTGCCTAGGGAGATTAGAGTATCGGTCGA  -0.959 log2 normalized intensity
